S1P4 agonist: S1P4 receptor agonists, primary screen, cell-based. 0.35% of 220,000 active. S1P4-expressing cell line, agonist reporter assay. AID 1509, 2009. Sphingosine 1-phosphate receptor 4 (Homo sapiens), O95977. activation, % at 4.98 µM; in the data active means activation above about 11%
Target sequence (O95977 whole entry, looked up): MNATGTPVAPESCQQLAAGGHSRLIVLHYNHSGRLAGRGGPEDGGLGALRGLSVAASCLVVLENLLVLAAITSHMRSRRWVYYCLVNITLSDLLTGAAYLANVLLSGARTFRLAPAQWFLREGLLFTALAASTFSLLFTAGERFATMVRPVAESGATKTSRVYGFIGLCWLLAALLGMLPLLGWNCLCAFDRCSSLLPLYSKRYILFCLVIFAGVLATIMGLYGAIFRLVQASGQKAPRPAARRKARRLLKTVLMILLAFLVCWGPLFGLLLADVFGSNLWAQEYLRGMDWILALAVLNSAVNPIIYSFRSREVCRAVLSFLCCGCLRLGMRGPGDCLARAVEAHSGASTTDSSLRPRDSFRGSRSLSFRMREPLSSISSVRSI
S1P4 antagonist: S1P4 receptor antagonists, primary screen, cell-based. Sphingosine 1-phosphate receptor 4 (Homo sapiens), O95977. S1P4-expressing cells, antagonist mode, reporter read-out. inhibition, % at 4.98 µM. 0.26% of 220,000 active. AID 1510, 2009; in the data active means inhibition above about 29%
S1P3 antag: S1P3 receptor antagonists, primary screen, cell-based; inhibition, % at 4.98 µM; AID 485, 2006; CHO S1P3 NFAT-BLA reporter, FRET fluorescence, antagonist mode; 0.27% of 170,000 active;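 active means inhibition above the plate cutoff, the mean inhibition of test wells on that plate plus 3 SD, cut at about 28% in these data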;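 further: cells challenged with S1P at its EC80 of 0.8 µM; blue over green emission ratio from cleaved BLA substrate after 4 h stimulation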
HSF1 activator: HSF-1 activators, primary screen, NIH3T3-HGL cells, MG132 stress, luminescence, single point | NIH3T3-HGL HSF-1 luciferase reporter, 8 h; 100% = twice DMSO control signal | activation, % at 9 µM | 1.7% of 300,000 active | AID 504408, 2011;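 active means mean replicate activation of at least 50% with a set share of replicates each reaching 50%; inconclusive means only one of those two conditions met; inactive means mean below 50% and too few replicates reaching it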
HSF1 inh: HSF1 inhibitors in luciferase reporter cells, primary screen, cell-based, NIH3T3, luminescence. NIH3T3-HGL HSE-luciferase, MG132-induced, luminescence 8 h; stronger effect = lower value. activity change, negative = inhibition, % at 7.5 µM (by protocol). 0.77% of 300,000 active;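 active means more than half of replicate wells show activity change below -50%, luminescence cut by over half; inconclusive means some wells, but at most half, below -50%; inactive means no replicate well below -50%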;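 further: luciferase reports HSF-1 transcriptional activity via heat shock element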
Hsp70 act: Hsp70 transcriptional activators, primary screen, cell-based, HeLa, Hsp70 promoter luciferase, luminescence, 10 µM | HeLa Hsp70 promoter luciferase reporter; scaled: vehicle 0, proteasome-inhibitor control 100% | activation, % at 10 µM | 0.04% of 200,000 active | AID 1203, 2008;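 active means activation above the mean across all tested compounds plus 3 SD, cutoff set per campaign, cut at about 5.5% in these data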
S1P4 antag cf: S1P4 receptor antagonists, human, confirmation, cell-based | 71% of 520 active | S1P4-expressing cell line, antagonist mode, reporter read-out | inhibition, % at 4.98 µM | AID 1524, 2009 | shares compounds with S1P4 antagonist; in the data active means inhibition above about 30%
S1P1 antagonist: S1P1 receptor antagonists, human, counter-screen for S1P4 antagonist project, cell-based | inhibition, % at 4.98 µM | shares compounds with S1P4 antagonist | AID 1564, 2009 | cell-based S1P1 antagonist counterscreen, inhibition | 37% of 520 active; in the data active means inhibition above about 40%;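 further: receptor stimulated with S1P near its EC80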
A number is an active result; - = inactive; ? = inconclusive; . = no result given. A selection: hits, their analogues and other compounds. The true share with any hit is near 2.9%.

SMILES	S1P4 agonist	S1P4 antagonist	S1P3 antag	HSF1 activator	HSF1 inh	Hsp70 act	S1P4 antag cf	S1P1 antagonist
O=C1c2cccc3c([N+](=O)[O-])ccc(c23)C(=O)N1c1ccccn1	-	104.7	.	-	-67.6	-	112.8	151.2
CC(C)(C)c1ccc(OCc2ccc(C(=O)N/N=C/c3ccc(O)c(O)c3)cc2)cc1	-	33	-	-	-	-	63	-
COc1ccc(N(C(=O)c2cnccn2)C(C(=O)NC2CCCCC2)c2ccc(Cl)cc2)cc1 (stereo unspecified)	-	-	.	-	-	-	.	.
CS(=O)(=O)c1nc(-c2ccccc2)cc(C(F)(F)F)n1	-	39.9	.	-	-97.7	-	115.6	-
N#C/C(=C\c1cccc(O)c1)c1nc2ccccc2o1	-	32	-	-	-	.	-	-
O=c1cc(O)c2c(=O)n(Cc3ccccc3)c3ccccc3c2o1	-	89	-	-	-	-	-	-
O=C(CCSc1ccccc1)NC1CCCCCC1	-	43	-	-	-	-	-	-
COc1ccc(N=C2C(=Nc3ccc(OC)cc3)N(c3ccc(OC)cc3)C(=S)N2C)cc1	-	34.6	.	-	-	-	38.4	-
COc1ccc(C(=O)CSc2ccccc2C(=O)O)cc1	-	-	-	-	-	-	.	.
Cc1oc2c(c1C(=O)NCc1cccnc1)C(=O)c1ccccc1C2=O	-	90	-	-	-95	-	116	107
Cc1cc(Cl)n2c(nc3cc(F)c(F)cc32)c1C#N	-	31	-	179	-	-	112	81
O=C(NC1CCCC1)c1cc2ccccc2o1	.	.	.	-	-	.	.	.
CC1=NNC(=O)/C1=C\c1cn(-c2ccccc2)nc1-c1ccc(F)cc1	-	29.7	-	146.1	-	-	109.6	-
COc1ccccc1Oc1coc2cc(OCC(N)=O)ccc2c1=O	.	.	.	-	-	.	.	.
O=c1c2cc(N3CCOCC3)ccc2[nH]c(=S)n1Cc1ccccc1Cl	-	-	-	-	-	-	.	.
CCOc1ccc(C(=O)C(CCC(CN(C)C)C(=O)c2ccc(OCC)cc2)CN(C)C)cc1 (stereo unspecified)	-	43	-	-	-	-	110	52
Cc1cccc(C)c1OCc1cc(C(=O)N2CCN(c3ccccn3)CC2)no1	.	.	.	-	-	.	.	.
CC(C)Cn1c([N+](=O)[O-])nc2c1c(=O)[nH]c(=O)n2C	-	29.1	-	-	-	.	-	-
COc1ccc(CCNC(=O)CSc2nnc(-c3ccco3)c(-c3ccco3)n2)cc1OC	.	.	.	-	-	.	.	.
Cn1c(=O)[nH]c(=O)c2c1nc([N+](=O)[O-])n2Cc1ccccc1	-	51.3	-	155.4	-	.	67.5	56.1
CN(C(=O)COC(=O)c1nc(Cl)c(Cl)c(Cl)c1Cl)C1CCS(=O)(=O)C1 (stereo unspecified)	-	40	-	-	?	-	74	-
FC(F)(F)c1cnc(Oc2ccc(-c3nnco3)cc2)c(Cl)c1	-	-	-	-	-	-	.	.
CC(/C=C(\NC(=O)c1ccccc1)C(=O)N=Nc1c(O)[nH]c2ccc(C)cc12)=C\c1ccccc1	-	35	.	-	-	-	-	-
Cn1c(N=Nc2ccccc2)nc2ccccc21	-	-	-	-	-	-	.	.
Cc1cc(N2CCOCC2)ccc1/C=C\[N+](=O)[O-]	-	39	-	80	-	-	82	-
SMILES	S1P4 agonist	S1P4 antagonist	S1P3 antag	HSF1 activator	HSF1 inh	Hsp70 act	S1P4 antag cf	S1P1 antagonist
O=C1Nc2ccccc2/C1=C/C(=O)c1cccs1	-	38	.	-	-65	-	64	47
O=C(Nc1ccc2nc3n(c(=O)c2c1)CCCC3)c1cncc(Br)c1	.	.	.	-	-	.	.	.
CC1(C)CNC(=O)c2sc(NC(=O)c3ccccc3)nc2C1	-	-	-	-	-	-	.	.
Cc1nn(CCC(N)=S)c2nc(-c3cccs3)cc(C(F)(F)F)c12	-	-	-	-	-	-	.	.
Cc1ccc(-c2nc(CS(=O)CC(=O)NC3CCC(C)CC3)c(C)o2)cc1 (stereo unspecified)	-	78	-	-	-	-	-	-
N=C1C(c2nc3ccccc3s2)=C(O)CN1C1CCC(O)CC1 (stereo unspecified)	-	-	-	-	-	.	.	.
C/C(CCc1ccccc1)=N/NC(=O)C(=O)NC(C)c1ccccc1 (stereo unspecified)	-	-	-	-	-	-	.	.
CC1CCC/C(=N\NC(=O)Nc2ccccc2)C1 (stereo unspecified)	-	-	-	-	-	-	.	.
COc1ccc2ccccc2c1CN(C)Cc1ccccc1	.	.	.	-	-	.	.	.
COc1ccc(C[C@H]2CN3C(=NC[C@@H]3C(C)C)N2CCNC(=O)c2ccc(C)c(Br)c2)cc1	-	34	-	-	-	-	41	-
Cc1ccc(SCCC(=O)N2CCOCC2)cc1	-	29	-	-	-	-	-	-
CCC(CC)NC(=O)CO/N=C/c1ccccc1OC(F)F	-	38.7	-	-	-	-	-	-
CC(=O)n1cc(N(C(=O)CCl)c2ccc(C)cc2)c2ccccc21	-	29.1	-	-	-	.	106.2	45.4
Cc1ccc(NC(=O)c2cc3ccccc3oc2=N)cc1	.	.	.	-	-	.	.	.
COc1cc(C(=O)NCc2nnc(SCC(=O)Nc3c(C)cc(C)cc3C)o2)cc(OC)c1OC	.	.	.	-	-	.	.	.
Cc1cccc(C)c1NC(=O)COC(=O)c1nonc1N	-	29	-	-	-	-	-	-
CC1Cn2c(nnc2-c2cc3ccccc3cc2O)S1 (stereo unspecified)	-	33.7	-	-	-	-	-	-
CCS(=O)(=O)N1CCC(C(=O)NCCCN2CCCC2)CC1	-	32.3	-	-	-	-	-	-
CCCN1CCN(C(=O)C(NC(=O)c2ccco2)C(C)C)CC1 (stereo unspecified)	.	.	.	-	-	.	.	.
COc1ccc(N2CC(C(=O)Nc3c(C(N)=O)oc4ccccc34)CC2=O)cc1 (stereo unspecified)	.	.	.	-	-	.	.	.
COC(=O)Cn1cnc2c1c(=O)n(C)c(=O)n2C	-	-	.	-	-	-	.	.
C/C(CC(=O)Nc1ccc(C)c(Cl)c1)=N\NC(=O)Cc1ccccc1	-	-	-	?	-	-	.	.
